# Assay outcomes from PubChem BioAssay.
# Shown are actives, neighbours in structure and some others; about 7% of the full set was active somewhere.
# a7 integrin act: activates integrin-mediated alleviation for muscular dystrophy; AID 624291; alpha7betagal myoblasts, beta-gal FDG fluorescence, 48 h; Potency, µM (titrated, usually from 38.3 µM), without a hit: at the top dose activation, most hits filed as activators; 0.064% of 350,000 active;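 further: potency means the concentration at half of the fitted maximal effect; 100% = response of the positive control SU9516; nearly all actives have a fitted effect of over 60% in size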
#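 Alpha7betagal+/- myoblasts (passage 13) were plated 16-24 hr, then exposed to compounds (1:260 dilution of DMSO stock) for 48 hours at 37C. After MPER lysis, β-galactosidase reporter activity was read as FDG fluorescence (ex 480/em 540) after 30 minutes.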
# ATXN2 expr inh: ATXN2 expression inhibition. HEK-293 ATXN2-luciferase reporter, luminescence, 24 h. Potency, µM (series often up to 57 µM), for the others: top-dose activity change, negative = inhibition, usual class: inhibitors. 0.72% of 360,000 active; further: potency means the concentration at half of the fitted maximal effect; on the % scale 0 is the no-effect control and ±100 the full control effect; nearly all actives have a fitted effect of over 55% in size
#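 ATXN2-luciferase reporter cells (luciferase flanked by upstream and downstream ATXN2 gene portions) were treated 24 h at 37 °C with compounds at up to 57 uM. SteadyGlo luminescence gave expression; GF-AFC fluorescence gave viability.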
# DRD3 antagonist: antagonists of human D3 dopamine receptor; 2.5% of 360,000 active; D3R cells, DiscoveRx beta-arrestin luminescence, antagonist mode; active compounds read low; max response, negative = inhibition, %; in the data active means max response below about -50%; inconclusive means no clear call, values can overlap the other calls; further: on the % scale 0 is the no-effect control and ±100 the full control effect
# Target sequence (P35462 whole entry, looked up): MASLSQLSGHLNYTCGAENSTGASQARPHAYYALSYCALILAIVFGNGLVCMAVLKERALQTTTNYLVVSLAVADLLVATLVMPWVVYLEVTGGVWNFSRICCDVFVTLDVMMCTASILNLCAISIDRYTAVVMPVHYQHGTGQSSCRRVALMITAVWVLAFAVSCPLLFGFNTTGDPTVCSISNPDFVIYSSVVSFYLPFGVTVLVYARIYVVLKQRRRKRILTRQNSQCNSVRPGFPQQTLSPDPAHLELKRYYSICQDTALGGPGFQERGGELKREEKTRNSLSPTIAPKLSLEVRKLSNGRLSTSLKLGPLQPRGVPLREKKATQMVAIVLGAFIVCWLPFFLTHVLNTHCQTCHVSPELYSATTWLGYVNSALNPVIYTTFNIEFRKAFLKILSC
#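 Cells plated overnight at 1500 cells/well, then exposed to library compounds with dopamine controls for 90 minutes at 37 degrees C. DiscoveRx reagent added for 30–60 minutes at room temperature; luminescence read, quantitative HTS format.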
# ATXN viability: cell viability loss in ATXN counter-screen; S2 cells (HEK-293 line with an ATXN2-luciferase reporter) viability, CellTiter-Fluor protease fluorescence, 24 h; 0.49% of 400,000 active; Potency, µM (series often up to 56.7 µM), most hits filed as cytotoxic; further: potency means the concentration at half of the fitted maximal effect; nearly all actives have a fitted effect of over 40% in size
# DRD3 agonist: D3 dopamine receptor (human) agonism. P35462. D3R DiscoveRx beta-arrestin cells, luminescence, 90 min. max activation, %. 0.58% of 410,000 active; in the data active means max activation above about 30%; further: 0% is about no effect
#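 Agonist mode: compounds and dopamine controls were applied to plated cells for 90 min at 37 degrees C after an overnight attachment at 1500 cells/well. Luminescent read-out followed 30 - 60 minutes at room temperature with DiscoveRx detection reagent.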
# IL1B secr inh: inflammasome signaling inhibition, IL-1 beta readout. THP-1 LPS/ATP IL-1B secretion, AlphaLISA, 16 h; active compounds read low. 4.7% of 360,000 active. activity change, % at 57.5 µM. AID 743279; in the data active means activity change below about -50%; inconclusive means mostly about -30% to -49%; further: on the % scale 0 is the no-effect control and ±100 the full control effect
#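 Secreted IL-1B measured by AlphaLISA bead assay after 16 h compound exposure of THP-1 cells; compounds (final up to 57.5 uM) added 1 h before LPS (250 ng/mL) and ATP (1.25 mM) stimulation; lower signal means less secretion.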
# * hit, by the source's call; i = inactive; ? = inconclusive; · = no result given; [ ] = remark or other dose. Unless noted, the call rests on the fitted dose curve; in most records, active means well fitted curve in the direction sought with a large enough effect; inconclusive means small, poorly fitted or top-dose-only effect, or another doubt; inactive means no such curve, though single readings can be large; an effect the other way counts as inactive or inconclusive.
SMILES,a7 integrin act,ATXN2 expr inh,DRD3 antagonist,ATXN viability,DRD3 agonist,IL1B secr inh
CSCCC(NC(=O)C1CCC(C)CC1)C(=O)N1CCN(c2ccccn2)CC1 (centres undefined),31.7%[7.66 µM],-0.2%,-19.3,i,-5.2,-6.0
Cc1ccc(Cc2cnc(N3C(=N)SC(C)C3=O)s2)cc1 (centres undefined),-31.4%,?,?,?,-14.4,5.2
O=C(NCc1ccccc1)C(CCc1ccccc1)n1c(=O)c(-c2ccccc2)nc2ccccc21 (centres undefined),·,·,-71.1*,·,-14.6,49.7
CC(C)C1CC(CCNCc2ccc3c(c2)OCO3)(c2ccccc2)CCO1 (centres undefined),-20.8%,-29.2%,1.8,i,-6.8,-68.6*
O=C(Cc1ccc(-c2ccccc2)cc1)Nc1ccccn1,?,?,-9.5,i,16.7,-69.5*
COc1cccc(NC(=O)CN2C(=O)NC(Cc3c[nH]c4ccccc34)C2=O)c1 (centres undefined),?,1.7%,-7.3,i,-12.8,-8.9
OC1CC2CCC(C1)N2CCCN1c2ccccc2Sc2ccc(Cl)cc21 (centres undefined),-72.9%,11.2µM*,-101.8*,15.8µM*,-15.8,-80.7*
CC[n+]1c(/C=C2\C=C(C)CC(C)C2)sc2ccccc21 (centres undefined),-63.8%,?,-24.2,i,-7.1,-28.9
CCOc1cc(/C=C/c2cccc[n+]2C)ccc1OCC(=O)Nc1ccc(C)cc1,-20.9%,-0.4%,-5.4,i,1.0,-70.5*
O=C1CC(N2CCN(c3ccc(C(=O)c4ccc(F)cc4)cc3)CC2)C(=O)N1 (centres undefined),-16.7%,4.0%,-14.4,i,3.0,-2.6
Cc1ccc(S(=O)(=O)N2CCC(C(=O)NCCCN3CCOCC3)CC2)cc1,-13.4%,-2.3%,-0.6,i,-0.2,12.2
c1ccc2c(CSCCc3ccncc3)cccc2c1,-17.0%,4.9%,-7.9,i,1.4,17.3
Cc1cc(C(=O)NCC2CCCCC2)ccc1[N+](=O)[O-],1.6%,36.1%,-12.9,i,-9.1,-0.7
CCC[C@@H](CN[C@@H](CNC)C(C)C)NCCCCc1ccccc1,-5.3%,?,-18.6,?,-21.5,-14.6
CC(=O)c1nc(N2C(=O)CC(Cc3cc(C)cc(C)c3)C2=O)sc1C (centres undefined),14.7%,-21.0%,?,i,-14.2,2.8
Cc1ccc(OC(=O)c2oc3ccc(F)cc3c2C)c(C)c1,-28.3%,?,-6.4,17.8µM*,2.8,-20.7
Cc1ccc(S(=O)(=O)/N=C2/C=C(Sc3ncn[nH]3)C(=O)c3ccccc32)cc1,-48.6%,?,-104.1*,?,-22.4,-104.8*
CCOC(=O)c1cnc(NCc2ccc(OC)cc2OC)c2ccccc12,·,·,·,·,9.6,·
C[C@H]1CN=C(N(C)C)N1CCc1cccc(F)c1,-6.0%,-2.1%,11.5,i,8.3,20.2
O=C(CN1CCN(c2cccc(C(F)(F)F)c2)CC1)Nc1cccc(C(F)(F)F)c1,-13.7%,-7.6%,?,i,-7.8,7.8
O=C1CC(c2cccc(Cl)c2)CC(O)=C1C=NCCCO (centres undefined),5.6%,-7.3%,-89.7*,i,-6.2,-2.5
Cc1ccc(NC(=O)c2cc3ccccc3o2)nc1,3.4%,20.8%,5.3,i,-12.4,-96.2*
COc1cc(C(C)=O)ccc1OCCN1CCC(Cc2ccccc2)CC1,-24.3%,-33.3%,-77.2*,i,-21.6,-64.3*
O=C(Nc1ccc(Cl)c([N+](=O)[O-])c1)c1ccc(NCCCN2CCOCC2)c([N+](=O)[O-])c1,14.8%,31.6µM*,10.1,?,-7.9,0.3
COc1cc(/C=C/C(=O)c2ccc(C)cc2)ccc1OCC#N,-56.4%,?,-18.8,·,-7.9,-114.2*
SMILES,a7 integrin act,ATXN2 expr inh,DRD3 antagonist,ATXN viability,DRD3 agonist,IL1B secr inh
Cc1ccc(Cl)cc1NC(=O)NCCN1CCCCC1,22.2%,-7.0%,-67.1*,i,-13.3,-10.1
COc1ccc(S(=O)(=O)N2CCN(C(=O)CN3C(=O)NC(C)(c4ccc5ccccc5c4)C3=O)CC2)cc1 (centres undefined),2.4%,-4.6%,10.5,i,2.3,-15.7
O=C(Cn1nnc2c(cnn2-c2ccc(F)cc2)c1=O)Nc1ccccc1C(F)(F)F,-8.4%,·,10.0,?,0.8,12.1
COC(=O)N1c2ccccc2CCc2ccccc21,-27.6%,-23.1%,0.5,i,-9.1,4.1
CCOC(=O)C1=C(CC)OC(N)=C(C#N)C1c1ccc(OC)c(OC)c1OC (centres undefined),0.0%,-8.7%,14.5,i,-16.1,-25.6
COc1ccc(C(=O)/C=C/c2ccccc2OC)c(OC(=O)c2ccc([N+](=O)[O-])cc2)c1,-51.0%,1.2%,2.0,?,3.8,-97.2*
Cc1ccc(CCNC(=O)CNC(=S)N(Cc2ccccc2)Cc2cccnc2)cc1,-8.6%,-18.3%,6.5,i,-0.6,-60.6*
O=C(CN1C(=O)COc2ccc(S(=O)(=O)N3CCCCC3)cc21)NCCc1ccc(Cl)cc1,·,·,·,·,-15.7,·
CC(C)c1cc(Cn2c3ccccc3c(=O)n2C(C)C)on1,·,-8.0%,9.2,i,7.9,33.1
CCOc1ccccc1N1CCN(C(=O)c2cc[n+]([O-])cc2)CC1,16.3%,-19.2%,-63.1*,i,-27.1,0.7
CCN(CC)C(=O)C1=C(C)N(CCC2=CCCCC2)C(=O)C(CC(=O)NCc2cccc3ccccc23)C1 (centres undefined),-29.3%,?,?,?,-10.1,-57.3*
COc1ccccc1-c1cc(C(=O)N/N=C/c2ccc(C)s2)c2ccccc2n1,22.9%,132.7%,-22.0,i,1.6,-23.3
Cc1ccc(S(=O)(=O)N2CCN(C(=O)c3ccc(N4CCCC4)c([N+](=O)[O-])c3)CC2)cc1,26.2%,-10.8%,-7.5,i,-7.6,i
O=C(NC1CCCC1)c1ccc(CSc2nc3cccnc3n2Cc2ccccc2)cc1,·,7.4%,·,i,1.1,·
COc1ccccc1CCN1CCCC(CN(C)C(=O)CCC(=O)N(C)C)C1 (centres undefined),23.7%,-3.1%,7.6,i,-2.0,11.3
OC(COC(c1ccccc1)c1ccccc1)CN1CCN(c2ccccn2)CC1 (centres undefined),-15.6%,-21.9%,-9.2,i,55.6*,?
CC(=O)N1CC(=O)N=C1SCC(=O)Nc1nc(C)c(-c2ccccc2)s1,0.9%,-32.2%,?,i,-13.6,-76.7*
Cc1cccc(N(C(=O)c2snc(C(N)=O)c2N)C(C(=O)NC2CCCC2)c2ccc(C)o2)c1 (centres undefined),-42.9%,-20.0%,-3.4,?,-2.1,-18.3
Cc1cc(C)c2c(=O)cc(C(=O)NCc3ccccc3)oc2c1,0.9%,-14.5%,-52.8*,i,-45.6,29.9
OC(CN1CCN(C(c2ccccc2)c2ccccc2)CC1)c1ccccc1 (centres undefined),-61.9%,7.4%,-17.3,i,-5.6,0.0
CC1(Oc2cccc(C#N)c2)CCN(Cc2ccccc2OC(F)F)C1 (centres undefined),·,0.6%,-88.8*,i,-9.6,-19.5
CCOC(=O)CSc1nc(=O)n2cccc(C)c2n1,10.2%,-1.0%,-6.7,i,-0.9,-96.6*
